PubChem BioAssay (NCI)
About 83,000 compounds went through this panel and 20% of them were active in at least one assay; those are over-represented in the sample as a whole.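 Activity criterion: percent growth below 10, measured after cells in 96-well plates were exposed to a single compound concentration for 48 hours.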 The source made the active and inactive calls.

Assays:
Experiment in all cases: NCI-60 one-dose screen, 48 h (100 = growth as untreated, 0 = no growth, -100 = all killed)
Settings in all cases: 10 µM unless noted
[1] = tested on: NCI-H23 lung
[2] = tested on: NCI-H226 lung
[3] = tested on: NCI-H322M lung
[4] = tested on: HOP-62 NSCLC
[5] = tested on: NCI-H460 lung
[6] = tested on: HOP-92 NSCLC
[7] = tested on: NCI-H522 lung
[8] = tested on: A549/ATCC NSCLC
[9] = tested on: 786-0 renal
[10] = tested on: COLO 205 colon
[11] = tested on: DU-145 prostate
[12] = tested on: K-562 leukemia
[13] = tested on: MALME-3M melanoma
[14] = tested on: RXF 393 renal
[15] = tested on: SF-268 CNS
[16] = tested on: SF-295 CNS
[17] = tested on: SF-539 CNS
[18] = tested on: UACC-257 melanoma
[19] = tested on: M14 melanoma
[20] = tested on: MDA-MB-231 breast

Measured: growth

CC(=O)Nc1cccc(Nc2nc(N[C@H]3CCCc4ccccc43)c3ccccc3n2)c1
inactive: [1] 104% | [2] 111% | [3] 103% | [4] 102% | [5] 104% | [6] 110% | [7] 97.5% | [8] 104% | [9] 106% | [10] 109% | [11] 104% | [12] 94.2% | [13] 102% | [14] 120% | [15] 95.5% | [16] 97.3% | [17] 97.2% | [18] 102% | [19] 101%

N#Cc1c(-c2cccc(Cl)c2Cl)cc(-c2ccc3ccccc3c2)[nH]c1=O
active: [6] -16.6% | [9] -65.1%
inactive: [1] 56.9% | [2] 19.6% | [3] 53.2% | [4] 34.4% | [5] 13.4% | [7] 78.7% | [8] 25.1% | [10] 116% | [11] 75.8% | [12] 91.2% | [13] 66% | [14] 60.9% | [15] 71.8% | [16] 31.8% | [17] 79.7% | [18] 94.2% | [19] 32.5%

O=C(c1ccc(OCCN2CCOCC2)cc1)C1[C@H](c2ccc(Cl)cc2)[C@@H](c2ccccc2)NC12C(=O)Nc1ccc(Br)cc12 (stereo not given in full)
inactive: [1] 26.1% | [2] 44% | [3] 53.8% | [4] 60.6% | [7] 10.3% | [8] 17.6% | [11] 41.6% | [13] 56.3% | [20] 18.2% | [15] 39.6% | [16] 21.8% | [17] 35% | [18] 39.7% | [19] 23.8%
active: [5] 6.73% | [6] -15.1% | [9] -4.29% | [10] -39.3% | [12] 1.09% | [14] -1.59%

C=Cn1cc(C(=O)O)c(=O)c2cc(F)c(N3CCN(c4nccc(-c5nccs5)n4)CC3)cc21
inactive: [12] 11.4% | [15] 22%
active: [1] -60.5% | [2] -20.5% | [3] -14.5% | [4] -34.4% | [5] 9.63% | [6] -32.7% | [7] -76.6% | [8] -34.3% | [9] -22.3% | [10] -61.5% | [11] -3.99% | [13] -29.2% | [14] -52.3% | [16] -26.4% | [17] -42.7% | [18] -27.3% | [19] -1.11%

CC1=C(C(=O)OCc2ccccc2)C(c2c(O)cc(O)cc2O)n2c(nc3ccccc32)N1 (stereo not given)
inactive: [1] 65.9% | [2] 62.2% | [3] 94.1% | [4] 47.8% | [5] 29.6% | [6] 83.1% | [8] 56.7% | [9] 49.4% | [10] 63.5% | [11] 82.3% | [12] 17.4% | [13] 52.7% | [14] 25.5% | [15] 52.7% | [16] 25.4% | [17] 16.8% | [18] 47.9% | [19] 41.7%
active: [7] 1.19%

CC(=O)Oc1ccccc1C(=O)[Se]C(=NC1CCCCC1)NC1CCCCC1
active: [1] -79.9% | [2] -88.1% | [3] -82.7% | [4] -87% | [5] -41.6% | [6] -13.6% | [7] -89.1% | [8] 0.226% | [9] -93.4% | [10] -70.6% | [11] -80% | [12] 3.88% | [13] -91.8% | [14] -99.7% | [15] 8.57% | [16] -78.9% | [17] -98.7% | [18] -89.9% | [19] -73.7%

C=C1CC[C@@H]2[C@]3(C)COC(c4cn(-c5ccccc5)nc4-c4cccc([N+](=O)[O-])c4)O[C@@H]3CC[C@@]2(C)[C@@H]1C/C=C1/C(=O)OC[C@H]1O (stereo not given in full)
inactive: [3] 90% | [4] 10.8% | [8] 30.7% | [11] 44.3% | [15] 46%
active: [1] -62.1% | [2] -48.6% | [5] 2.24% | [6] -84.3% | [7] -79.3% | [9] -35.8% | [10] -64.2% | [12] -12.7% | [13] -67.6% | [14] -84.2% | [16] -46.5% | [17] -96.4% | [18] -68% | [19] -51.2%

Cc1c(C(=O)NNC(=O)c2ccc(Cl)cc2)nnn1-c1ccc(Br)cc1
inactive: [1] 102% | [2] 97.1% | [3] 91% | [4] 98.4% | [5] 107% | [6] 91.6% | [7] 97.6% | [8] 100% | [9] 98.8% | [10] 104% | [11] 109% | [12] 91.3% | [13] 93.8% | [14] 93.1% | [15] 108% | [16] 90.9% | [17] 94.2% | [18] 97.7% | [19] 98.8%

CC(=O)Oc1ccccc1C(=O)[Se]CC(=O)Nc1cccc(C(F)(F)F)c1
active: [1] -50.9% | [2] -39.2% | [3] -16.5% | [4] -61.1% | [5] 0.365% | [6] -60.3% | [7] -30.4% | [8] -61.3% | [9] -14.7% | [11] 8.88% | [13] -92.8% | [14] -25.5% | [15] 2.38% | [16] -76.8% | [17] -90.1% | [18] -24.2% | [19] -37.4%
inactive: [10] 19.7% | [12] 18.6%

COc1ccc([C@H](C)Nc2nc(Cl)nc3ccccc23)cc1
active: [7] -0.556% | [12] 9.94%
inactive: [1] 23.2% | [2] 58.9% | [3] 86% | [4] 43.6% | [5] 60.8% | [6] 46.1% | [8] 70.2% | [9] 84.8% | [10] 90.3% | [11] 74.2% | [13] 66.5% | [14] 78.3% | [15] 76.6% | [16] 20.2% | [17] 68.3% | [18] 48.2% | [19] 78.8%

CC1=C(C(=O)c2ccccc2)C(c2ccc(-n3cncn3)cc2)n2c(nc3ccccc32)N1 (stereo not given)
inactive: [1] 87.9% | [2] 87.4% | [3] 79.5% | [4] 71.5% | [5] 80.5% | [6] 76.1% | [7] 83.2% | [8] 77.1% | [9] 96.8% | [10] 95.4% | [11] 71.7% | [12] 74.6% | [13] 81% | [14] 73.6% | [15] 77.1% | [16] 84% | [17] 39.1% | [18] 89.1% | [19] 99.2%

O=c1[nH]n(C(=S)N/N=C/c2ccccc2Cl)c(=O)c2ccccc12
active: [1] -43.6% | [2] -19.9% | [3] 5.29% | [4] -2.31% | [6] -0.742% | [7] -61.7% | [8] 7.02% | [10] -60.9% | [12] 4.54% | [14] -57.7% | [17] -20.2% | [19] -41.9%
inactive: [5] 14.5% | [9] 12.9% | [11] 15.1% | [13] 28.3% | [15] 28.5% | [16] 15.9% | [18] 37.2%

N/C(=N\c1nc2ccccc2s1)NC(=O)NCCCCCCO
inactive: [1] 31.4% | [2] 36.2% | [3] 71.1% | [4] 43.5% | [5] 59.3% | [6] 22% | [7] 36% | [8] 55% | [9] 58.7% | [10] 88.1% | [11] 56.7% | [12] 23.4% | [13] 54% | [14] 43.6% | [15] 61.6% | [16] 21.4% | [17] 64.8% | [18] 29.2% | [19] 67.3%

CNC(=O)c1cccc(NC(=O)c2ccc3c(c2)nnn3/C(C#N)=C/c2ccccn2)c1
active: [1] -39.3% | [2] -97.4% | [6] -29.5% | [7] -90% | [9] -95.9% | [10] -86.6% | [12] 0.0446% | [13] -97% | [14] -97.9% | [17] -72.8% | [18] -67.2% | [19] -73.6%
inactive: [3] 91.8% | [4] 82.7% | [5] 51.5% | [8] 83.2% | [11] 21.7% | [15] 24.4% | [16] 84.3%

CC1=C(C(=O)OCc2ccccc2)C(c2ccc(-n3cncn3)cc2)n2c(nc3ccccc32)N1 (stereo not given)
inactive: [1] 86% | [2] 77.6% | [3] 83.5% | [4] 64.6% | [5] 28.1% | [6] 73.9% | [7] 19.3% | [8] 60.1% | [9] 69.2% | [10] 37.9% | [11] 67.7% | [12] 14.3% | [13] 50.9% | [14] 52.2% | [15] 71.5% | [16] 19.9% | [17] 38.3% | [18] 51.5% | [19] 50.5%

C[C@H](Nc1nc(NCCc2ccccc2)nc2ccccc12)c1ccccc1
active: [1] -85.2% | [2] -80.4% | [3] -55.9% | [4] -90.3% | [5] -75.3% | [6] -81.1% | [7] -82.9% | [8] -33.2% | [9] -87.3% | [10] -93.7% | [11] -85.6% | [12] -43.9% | [13] -91.7% | [14] -90.5% | [15] -70.4% | [16] -95.8% | [17] -96.2% | [18] -76% | [19] -84.5%
